# Marburg entry inh: qHTS for inhibitors of binding or entry into cells for Marburg Virus; Marburg virus pseudotyped entry inhibition, cell reporter; AID 540276, 2011; Potency, µM (doses to about 37.8 µM), for inactives: at the highest dose activity change, negative = inhibition, usual class: inhibitors; 1.8% of 300,000 active; calls by dose curve; tested in HEK293 cells; further: potency means the concentration at half of the fitted maximal effect
# HCV inh: qHTS Assay for Inhibitors of Hepatitis C Virus (HCV). 3.4% of 340,000 active. Potency, µM (series often up to 41.8 µM), inactives show top-dose activity change, negative = inhibition, usual class: inhibitors. Huh7.5.1 HCVcc-Cre infection, luciferase reporter, 44 h; active means well fitted inhibition curve with a large enough effect; inconclusive means small, poorly fitted or top-dose-only effect, or another doubt; inactive means no such curve, though single readings can be large or run the other way; further: potency means the concentration at half of the fitted maximal effect
#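 Reporter virus HCVcc-Cre (~0.5 moi) infects cells exposed to compound; seeding density 1,000 cells/well with 4 h settling beforehand. Luminescence, 15 sec read, taken 44 h post-infection following a 15 min RT substrate incubation.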
# Vaccinia mCherry: qHTS for Stage-Specific Inhibitors of Vaccinia Orthopoxvirus: mCherry Reporter Primary qHTS; Vaccinia virus mCherry reporter infection, fluorescence; Potency, µM (highest dose often 36.5 µM), for the others: at the top dose activity change, negative = inhibition, actives largely listed as inhibitors; 0.63% of 310,000 active; AID 720579, 2013; calls by dose curve; tested in A549 cells; further: potency means the concentration at half of the fitted maximal effect; nearly all actives have a fitted effect of over 35% in size
# Vaccinia Venus: qHTS for Stage-Specific Inhibitors of Vaccinia Orthopoxvirus: Venus Reporter Primary qHTS; Vaccinia virus Venus reporter expression, fluorescence; Potency, µM (top dose mostly 36.5 µM), for inactives: at the top dose activity change, negative = inhibition, actives largely listed as inhibitors; 0.46% of 330,000 active; AID 720580, 2013; calls by dose curve; tested in A549 cells; further: potency means the concentration at half of the fitted maximal effect; nearly all actives have a fitted effect of over 30% in size
# HCMV antiviral: qHTS Assay for inhibitors of the human cytomegalovirus (HCMV); activity change, negative = inhibition, % at 57.5 µM; HFF cells, HCMV-luciferase reporter, 72 h; active compounds read low; 4.5% of 410,000 active; in the data active means activity change below about -60%; inconclusive means no clear call, values can overlap the other calls; inactive means above about -39%
#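 Steps: HFFs plated, 16 h 37C; compounds added; HCMV-luciferase added to MOI 1 PFU/cell; 72 h 37C; OneGlo reagent, 5 min room temperature; luminescence read, normalized to controls.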
# LASV entry inh: qHTS for Inhibitors of binding or entry into cells for Lassa Virus; Lassa virus pseudotype entry inhibition, cell reporter; Potency, µM (series often up to 37.9 µM), without a hit: top-dose activity change, negative = inhibition, hits mostly inhibitors; 1.2% of 300,000 active; calls by dose curve; tested in HEK293 cells; further: potency means the concentration at half of the fitted maximal effect; nearly all actives have a fitted effect of over 50% in size
# Active calls of the source: *; i = inactive; u = inconclusive; x = no result given; [ ] = dose if it differs, or a comment. The list is not random: actives were taken first. Their share in the collection is about 7.8%. On the % scale 0 is the no-effect control and ±100 the full control effect.
SMILES,Marburg entry inh,HCV inh,Vaccinia mCherry,Vaccinia Venus,HCMV antiviral,LASV entry inh
CC(C)(C)OC(=O)N1CCC(c2c(C(=O)N3CCN(c4ccccc4F)CC3)cnn2C(C)(C)C)CC1,x,x,-21%,-13%,1,-29%[46.1 µM]
Cc1ccc(-c2c[n+](Cc3cccc(Cl)c3)c3n2CCC3)cc1,u,-26%,-24%,-23%,-86*,u
COC(=O)C1=C(C)N(Cc2ccccc2)C(=O)NC1c1cccc(C(F)(F)F)c1 (stereo not drawn),17%[14.2 µM],x,x,x,x,x
CCOC(=O)c1c(C)[nH]c(C)c1S(=O)(=O)N(C)CC(=O)Nc1ccc(C)cc1Br,x,x,-14%,-1%,-17,-19%[46.1 µM]
CC(=O)c1ccc(NC(=O)c2ccc(C)c(S(=O)(=O)N3CCOCC3)c2)cc1,u,-18%,-14%,-15%,-11,0%
Cc1c(Cl)cccc1NC(=O)Cn1cc(C(=O)C2CCCCC2)c2ccccc21,u,x,-26%[7.34 µM],-26%[7.34 µM],-70*,u
O=C(Cn1nc2ccccc2n1)N/N=C/c1cc([N+](=O)[O-])ccc1O,10µM*,u,-2%,-19%,11,u
Cc1ccc2nc(/C(C#N)=C\c3ccc([N+](=O)[O-])o3)[nH]c2c1,18µM*,u,i,-11%,-103*,3.3µM*
CCn1c2ccccc2c2cc(NC(=O)COC(=O)c3ccc(NC(=O)CC#N)cc3)ccc21,0%,u,u,u,-8,u
CCOC(=O)c1ccc(S(=O)(=O)N2CCC(C(=O)N3CCN(c4ccccc4OC)CC3)CC2)cc1,-19%,10µM*,u,u,4,-13%
COc1ccc(CCN(C)CCCC(C#N)(c2cc(OC)c(OC)c(OC)c2)C(C)C)cc1OC (stereo not drawn),8.9µM*,u,-3%,-16%,-32,u
O=C(Nc1ccn(Cc2cccc3ccccc23)n1)c1cccnc1,u,u,-11%,u,-75*,u
CCOC(=O)Cc1csc(NC(=O)/C=C\c2ccccc2Cl)n1,u,10µM*,-10%,-6%,14,u
Cc1nc(N2CCN(S(=O)(=O)c3ccccc3C#N)CC2)c2c(-c3ccccc3)csc2n1,x,8.9µM*,x,x,-74*,x
CCOc1ccc(N/C=C/C(=O)c2ccccc2)c([N+](=O)[O-])c1,u,-28%,-14%,-15%,1,1.1µM*
Cc1c(C(=O)N2CCN(c3ccc(F)cc3)CC2)sc2ncnc(N3CCN(c4ccccn4)CC3)c12,u,u,-14%,u,-81*,u
CCOc1ccc(OCC)c2sc(C)nc12,-3%,10µM*,x,x,34,-6%
OC1CN=C2CCCc3c2n(c2ccc(Cl)cc32)C1 (stereo not drawn),-6%,-26%,u,-29%,15,1%
CCOC(=O)Cc1csc(Nc2ccc(Cl)cc2)n1,x,u,-2%,-9%,-72*,x
c1ccc(-c2nc(-n3nc4ccccc4n3)nc3ccccc23)cc1,u,14µM*,x,-16%,-19,u
Fc1ccc(Nc2cccc3nccnc23)cc1,u,u,i,-14%,-64*,-4%
COc1cccc(N/C(SCc2cccc([N+](=O)[O-])c2)=C(/C#N)C(N)=O)c1,u,-15%,4%,-7%,-2,u
COC(=O)[C@]12CCCCC=C1N(Cc1ccc(Cl)cc1Cl)C(=O)[C@H](CC(=O)NCc1cccs1)C2,x,x,6%,11%,35,x
COc1cccc(CNC(=O)CCn2c(=O)c3cccn3c3cccnc32)c1OC,x,x,-6%,-6%,u,5%[46.1 µM]
COc1ccc(CC(=O)Nc2ccc(-c3nnc(-c4ccccc4)o3)cc2)cc1OC,20%,6%,i,-6%,19,25%[14.3 µM]
SMILES,Marburg entry inh,HCV inh,Vaccinia mCherry,Vaccinia Venus,HCMV antiviral,LASV entry inh
COc1ccc(N(C)C(=O)c2cc(S(=O)(=O)N3CCc4ccccc43)cn2C)c(OC)c1,x,x,i,-10%,-4,u
O=C(N/N=C/C(Br)=C\c1ccccc1)c1n[nH]c2c1CCC2,u,u,u,u,-79*,u
CC(=O)N[C@@H](C)C(=O)NCC1Cc2cc(C)cc(-c3cnccn3)c2O1 (stereo partly drawn),x,x,-7%,4%,x,x
COc1ccc(-c2cn[nH]c2-c2ccc(OCc3ccc([N+](=O)[O-])cc3)cc2O)cc1OC,x,u,x,x,-96*,x
Cc1c(/C=N\NC(=O)C2COc3ccccc3O2)c2ccccc2n1C (stereo not drawn),-20%,u,-21%,u,-86*,u
C[C@@H]1C(c2ccccc2)=CC(=O)c2nc3ccccc3cc2[C@@H]1C(=O)N1CCCC1,-10%[14.2 µM],x,x,x,x,x
Cc1c(-c2ccccc2)cnc2c(C)cccc12,x,11µM*,x,x,9,x
COCc1cccc(-c2csc(C(C)(O)c3cccc(OC)c3)n2)c1 (stereo not drawn),x,x,i,-8%,-27,x
COc1ccc(OC)c(-c2csc(NC(=O)CSc3ccccc3)n2)c1,u,u,u,-27%,u,16µM*
Cc1ccc(C(=O)Nc2ccccc2-c2ccccc2)cc1S(=O)(=O)Nc1cccc(C)c1C,u,10µM*,-29%,u,-34,-42%
CCOc1ccccc1CNC(=O)Cn1cc2c(n1)-c1c(oc(C(=O)N3CCCC3)c1C)CC2,x,x,-11%,-14%,u,u
Cc1ccc(-c2cc(-c3ccc(C)cc3)[n+](-c3ccc(C(=O)[O-])cc3)c(-c3ccc(C)cc3)c2)cc1,x,2.5µM*,-13%,-12%,-17,x
CCc1ccc(/C(C)=N/NC(=O)c2ccccn2)cc1,x,-2%,x,x,14,x
COc1ccc(CC(=O)Nc2cccc(-c3nnc(-c4ccccc4)o3)c2)cc1OC,4.6µM*,6.3µM*,11µM*,u,u,7.3µM*
COc1ccccc1-c1c(C)[nH]n2c(=O)c(Cc3ccccc3)c(C)nc12,x,-23%,x,x,-6,x
Cc1ccc(NC(=O)CSc2ncc(-c3ccccc3)n2C(=O)c2ccccc2)cc1,4%,15%,x,x,6,4%
CCOc1ccccc1NC(=O)COc1coc(CN2CCc3ccccc3C2)cc1=O,-9%,u,i,-8%,-10,-21%
COc1ccc(NC(=O)c2cccc(Oc3ccccc3)c2)cn1,7.9µM*,u,-7%,-21%,u,u
Nc1ncnc2c1ncn2[C@@H]1O[C@H](CNCc2ccc(OCc3ccccc3)cc2)[C@@H](O)[C@H]1O,x,4µM*,i,-15%,-27,x
COc1ccc(NC(=O)c2csnn2)cc1,u,x,-2%,2%,61,0%[46.1 µM]
CC(C)COc1ccc(C(=O)Nc2scc(-c3ccc(Br)cc3)c2C(=O)OC(C)C)cc1,x,x,-10%,-5%,27,-12%[46.1 µM]

# High-throughput results as filed in PubChem.
